TTR transcr act: TTR transcription activators in neuroblastoma reporter cells, primary screen, cell-based, luminescence, SH-SY5Y, TTR promoter Gaussia luciferase | 100% = recombinant luciferase protein wells | activation, % at 16.7 µM | 92,000 tested, 1.3% active | AID 1117267, 2014;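 active = activation above the mean of all tested compounds plus 3 SD, cut at about 9.5% in these data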;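 note: cells exposed to compounds for one day before reading; 0% = median of all test compound wells on the plate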
* marks the source's active call; other numbers are inactive results. The entries come from a sample that favours hits as a whole.

SMILES	TTR transcr act
C=CCN(C)C(C#CCCCC)c1ccccc1 (configuration not stated)	1.0
CCOC(=O)c1c(C=O)c(C)n(Cc2ccccc2)c1C	11.1*
CCOc1ccc(C(NC(=O)/C=C/c2ccco2)c2ccc(OC)c(OC)c2)cc1 (configuration not stated)	-0.5
Cc1ccc(N=C2SC(C(=O)Nc3ccc(OC(F)(F)F)cc3)C(N)=C2C(=O)Nc2c(C)cc(C)cc2C)cc1 (configuration not stated)	9.8*
O=C1c2ccccc2-c2ccc(P(=O)(O)O)cc21	1.0
C/C=C\C=C/C(=O)Nc1cccc(C2=NOC3(C2)C[C@@H](C(N)=O)N(C(=O)C2(C)CC2)C3)c1 (some centres not stated)	10.8*
COC(=O)c1ncccc1SC	1.2
CC(=O)c1ccc(NC(=O)Cn2nc(C)cc2C)cc1	10.2*
CC(C)C[C@@H]1COc2cc(F)ccc2S(=O)(=O)N1	0.6
Cc1ccc(C(=O)O/N=C(\c2ccccc2)c2cccnc2)cc1	0.5
CC(C)CC(c1nnnn1Cc1ccccc1)N1CCC(C(N)=O)CC1 (configuration not stated)	17.8*
O=C(Cc1ccccc1)NC1CCCc2c1cnn2-c1ccc(F)cc1F (configuration not stated)	-1.5
CCCCC(=O)NCCNc1nc2c(c(=O)n(C)c(=O)n2C)n1Cc1ccc(F)cc1	13.8*
CC(C)CN1C(=O)N2CCc3ccccc3C2CS1(=O)=O (configuration not stated)	-1.2
C[C@H]1[C@@H](OC(=O)NCc2cccc(C(F)(F)F)c2)CC[C@@]23CCCN2C(=O)CCC[C@@H]13	3.2
Cc1cc(NS(=O)(=O)c2ccc3c(c2)CCC(=O)N3)ccc1Cl	0.6
CC(C)[C@H](NC(=O)N1c2ccccc2NC(=O)[C@@H]1C(C)C)C(=O)N[C@@H](C(=O)O)c1ccccc1	27.4*
Cc1ccsc1C(=O)OCC(=O)NCc1ccc(Cl)cc1	1.5
Cc1ccc(-c2c(NC(=O)c3ccc(F)cc3)nc3ncccn23)cc1	-1.3
COC(=O)NCc1ccc2c(c1)OCO2	-1.1
CCC(=O)N(c1ccccc1)C1CCN(C(=O)C(Cc2ccccc2)NC(C)=O)CC1 (configuration not stated)	-1.1
O=C(O)c1cc([N+](=O)[O-])ccc1-c1ccc([N+](=O)[O-])cc1C(=O)O	-0.3
COc1cccc(NC(=O)CN(C)C(=O)c2c(-c3c(F)cccc3Cl)noc2C)c1	1.3
O=C1CC2CC1C(C(=O)O)C2C(=O)O (configuration not stated)	-0.3
COc1ccc(C(=O)NCC(=O)OCC(=O)NCc2cccs2)cc1	0.3
SMILES	TTR transcr act
COC(=O)[C@]12C[C@H](CC(=O)NCCc3ccccc3OC)C(=O)N(Cc3cccc4ccccc34)C1=C[C@H](C1CCCC1)O[C@@H]2C	-1.2
O=C(NC1CCCc2c1cnn2-c1ccc(F)cc1F)c1ccccc1 (configuration not stated)	-2.2
CSc1ccc(-c2csc(N3CCC(C(N)=O)CC3)n2)cc1	0.7
CCOc1ccc(OCC)c(NC(=O)C2CCCN(S(=O)(=O)c3ccc(C)cc3)C2)c1 (configuration not stated)	2.1
Cc1cccc(N2CCN(C(=O)Cn3cccc3C(=O)c3ccccc3)CC2)c1C	1.4
CN(C(=O)COC(=O)c1c[nH]c(=O)[nH]c1=O)C1CCCCC1	23.1*
CC1(C)C=Cc2cc(-c3coc4cc(O)cc(O)c4c3=O)cc(O)c2O1	-1.7
CCOC(=O)N1CCN(C(=O)Cn2nc(C)c3sc4ccccc4c3c2=O)CC1	-1.5
O=C(O)CCN1C(=O)NC2(CCCC2)C1=O	17.0*
CC(C)C[C@H](NC(=O)N1c2ccccc2NC(=O)[C@@H]1C(C)C)C(=O)N1CCC[C@@H]1C(=O)O	0.8
Cc1ccc(NC(=O)C(=O)NNC(=O)c2ccccc2C)cc1Cl	11.3*
CCC(c1nnc(SCC(=O)Nc2ccc(S(N)(=O)=O)cc2)n1Cc1ccccc1)N(C)C (configuration not stated)	1.5
CCC[C@H]1[C@@H](OC(=O)NCc2cccc(C(F)(F)F)c2)CC[C@@]23CCCN2C(=O)CCC[C@@H]13	1.0
COc1ccccc1NC(=O)CCC(=O)Nc1ccccc1OC	9.9*
C[C@H]1[C@@H](NC(=O)c2cccc(N(C)C)c2)CC[C@@]23CCCN2C(=O)CCC[C@@H]13	-0.7
O=c1[nH]nc(SC2CCCCC2)c(=O)[nH]1	0.1
O=C(CCC1=NS(=O)(=O)c2ccccc2N1)NC1CCCCCCC1	-1.0
NC(=O)C1CCN(C(=O)c2ccc(Cl)c(S(=O)(=O)N3CCCCCC3)c2)CC1	-0.4
CC(=C\C=O)/C(C)=C/CC[C@@H]1O[C@@H]2C[C@@H]3O[C@](C)(C[C@H]4C[C@H](O)[C@@H]5O[C@@H]6C[C@H](O)[C@@H](C)O[C@@]6(C)CC[C@H]5O4)[C@@H](O)CC[C@@]3(C)O[C@H]2[C@@H](O)[C@@H]1C	0.6
O=C(OCCNC(=O)c1cc2ccccc2oc1=O)c1cccnc1	12.4*
c1coc(CSc2ncnc3c2oc2ccccc23)c1	0.6
Brc1cccc(C2Nc3cccc4cccc(c34)N2)c1	-1.7
Cc1ccc(/C([O-])=C(/C(=S)NCCN2CCOCC2)[n+]2ccccc2)cc1[N+](=O)[O-]	-0.8
N=c1sccn1CC(=O)Nc1cccc2ccccc12	2.3
O=C(c1cc2nc(-c3ccccc3)cc(C(F)(F)F)n2n1)N1CCCC1	-1.4
SMILES	TTR transcr act
CCCC/C=C1/[C@H](c2ccccc2)N(C)C2=N[C@H](c3ccccc3)CC(=O)N21	1.5
COc1ccc([C@@]23CCN=C2c2[nH]c4ccccc4c2CCN3)c(N)c1	-1.0
O=C1CCCCC1Nc1ccc([N+](=O)[O-])cc1 (configuration not stated)	12.4*
O=C(Nc1ccc(N2C(=O)CC3(CCCCC3)C2=O)c(Cl)c1)c1ccccn1	-0.6
O=C(CN(C(=O)CNS(=O)(=O)c1ccc(F)cc1)c1cccc(F)c1)NCC1CCCO1 (configuration not stated)	-0.6
CCOC(=O)C1CCCN(C(=O)c2ccc3c(c2)N(Cc2ccccc2)C(=O)c2ccccc2S3=O)C1 (configuration not stated)	4.8
COc1cc(C(=S)N2CCOCC2)cc(Br)c1OS(=O)(=O)c1ccccc1	1.7
O=C(Nc1ccc(N2CCN(C(=O)c3ccc(Cl)cc3)CC2)cc1)c1ccc2c(c1)OCCO2	-6.5
COc1ccc(C(=O)O/N=C(\N)Cc2cccs2)cc1OC	2.8
Cn1c(=O)cc(SCC(=O)NCc2ccco2)c2ccccc21	11.4*
Cc1ccc(F)cc1NC(=O)c1cccc2nccnc12	-2.0
C[C@]12C(=O)N(c3cccc(F)c3)C(=O)N1[C@H]1c3ccccc3OC[C@@H]1[C@H]2c1ccccc1	-1.8
CCc1ccc(C(C)NC(=O)c2cccs2)cc1 (configuration not stated)	2.8
Cc1ccc(OCc2nc(-c3ccccn3)no2)c(Br)c1	13.7*
CC1=C2C3OC(=O)C(C)C3CCC2(C)C=C(Cl)C1=O (configuration not stated)	0.0
O=C(c1ccccc1Oc1ccccc1)N1CCC(Oc2cccnc2)CC1	0.0
COc1cc(O)c(C(CC(=O)N2CCC(C)CC2)c2ccc3c(c2)OCO3)c(OC)c1 (configuration not stated)	-2.1
